Source: PubChem
In the library only some 1.6% were active in any assay of this set; here they are far more common.
Epigenetic mod – qHTS Assay for Epigenetic Modulators | mouse C127i GFP locus derepression, cytometry, 30 h | Potency, µM (top dose mostly 46.1 µM), for inactives: at the top dose GFP derepression (activation) | actives 0.09% (n = 68,000) | AID 597, 2007; also: % of control where 0% means no effect
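Derepression screen: silenced CMV-GFP reporter in murine C127i cells, 30 h compound incubation at 37 C, washed cells imaged by laser-scanning cytometer to enumerate GFP-expressing objects of 20 to 120 um.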
HBB splicing – qHTS Assay for Modulators of Hemoglobin Beta Chain Splicing; actives 0.06% (n = 65,000); AID 925, 2007; HBB splicing reporter cell assay, activation; EGFP reporter with mutant IVS2-654 intron; response scale: normalised to 500 nM splice-correcting PNA; Potency, µM (highest dose often 46.1 µM), without a hit: at the highest dose activation, actives largely listed as activators; also: potency is read from the fitted curve at half-maximal effect; 0% is about no effect
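Compounds were applied for 2 days to HeLa EGFP-654 cells, 500/well in Optimem with 2% FCS. The reporter's EGFP is disrupted by mis-splicing of beta-globin intron IVS2-654. Readout: summed well GFP fluorescence from 488 nm laser scanning; reference was 500 nM antisense […] 654 PNA.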
Peg3 imprint – qHTS Assay for Compounds that Induce Erasure of Genomic Imprints | actives 0.02% (n = 110,000) | AID 1948, 2009 | Potency, µM (highest dose often 60.7 µM), for inactives: top-dose activity change, positive = activation, actives largely listed as activators | mouse ES Peg3-LacZ reporter, beta-gal luminescence, 40 h; also: potency is read from the fitted curve at half-maximal effect
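Gelatin-coated wells received 300 freshly trypsinized female ES cells with a Peg3LacZ-Neo reporter on the maternal allele, then incubated 40 hours at 37C. BetaGlo was added for 5 minutes at room temperature before a single luminescence read.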
p53ts 32C tox – qHTS Screen for Compounds that Selectively Target Cancer Cells with p53 Mutations: Cytotoxicity of p53ts Cells at the Permissive Temperature; actives 0.93% (n = 130,000); Potency, µM (doses to about 46.1 µM), for inactives: at the highest dose activity change, negative = cytotoxicity, hits mostly cytotoxic; H1299-p53A138V at 32C, ATP luminescence viability, 24 h;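 also: potency is read from the fitted curve at half-maximal effect; 0% = DMSO and -100% = full killing by reference compound; nearly all actives have a fitted effect of over 55% in size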
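Cells: H1299 p53ts (A138V), 600/well, pre-incubated 16–30 h at 37C. Cpd up to 46 uM, 24 h, 32C. Readout: ATPlite luminescence, 20 min RT. Normalization: DMSO vs tamoxifen 100 uM. AC50 by Hill equation.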
p53ts 39C tox – qHTS Screen for Compounds that Selectively Target Cancer Cells with p53 Mutations: Cytotoxicity of p53ts Cells at the Nonpermissive Temperature; Potency, µM (titrated, usually from 46.1 µM), without a hit: at the top dose activity change, negative = cell killing, usual class: cytotoxic; AID 902, 2007; actives 1.5% (n = 130,000); H1299-p53A138V viability at 39C, ATP luminescence, 24 h; also: potency is read from the fitted curve at half-maximal effect; % is scaled to controls: 0 for no effect and ±100 for the full control effect; nearly all actives have a fitted effect of over 55% in size
UbGFP stabilizer – Ubiquitin-GFP Assay. Ubiquitin-GFP reporter cells, proteasome inhibition, GFP fluorescence; response scale: untreated = 0%, 10 µM MG-132 = 100%. Potency, µM (series often up to 45.9 µM), for the others: top-dose activation (GFP accumulation), most hits filed as activators. 67,000 tested, under 10 active. AID 526, 2006; active = well fitted activation curve with a large enough effect, not every such curve was filed as active; inconclusive = small, poorly fitted or top-dose-only effect, or another doubt; inactive = no such curve, though single readings can be large or run the other way; also: potency is read from the fitted curve at half-maximal effect
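Reporter cells (U2OS, ubiquitin-G76V-GFP fusion) are plated overnight, then treated 4 hr at 37 °C with compound titrations from 46 uM down to 2.9 nM. Activity is scaled against untreated cells and 10 uM MG-132.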
* marks the source's active call; other numbers are inactive results; ? = inconclusive; . = no result shown; ! = not active in a repeat; [ ] = remark or other dose. Unless noted, calls follow the shape of the dose curve; as a rule, active = well fitted curve in the direction sought with a large enough effect; inconclusive = small, poorly fitted or top-dose-only effect, or another doubt; inactive = no such curve, though single readings can be large; an effect the other way counts as inactive or inconclusive.

SMILES	Epigenetic mod	HBB splicing	Peg3 imprint	p53ts 32C tox	p53ts 39C tox	UbGFP stabilizer
Cc1ccc(/C=C/c2nc3ccccc3[nH]2)cc1	.	.	-90.8%[10.9 µM]	0.501µM*	0.501µM*	.
CCCCC(=O)OCc1cc(=O)n2nc(C3CC3)sc2n1	.	.	8.7%[10.9 µM]	7.7%	9.9%	.
Oc1ccc(O)cc1	-2.2%	?	10µM*	-2.2%	12.1%	3.1%
O=C(NCc1nc2ncc(Br)cc2[nH]1)c1ccccc1	26.8%	0.1%[57.5 µM]	-7.3%	10.8%	2.9%	-1.1%
O=C(c1cccc(S(=O)(=O)N2CCOCC2)c1)N1CCCCCC1	0.0%	-0.1%	-6.7%	5.6%	3.2%	-1.4%
CCOc1cccc2c1OC(c1cc(OC)c(OC)c(OC)c1)N1N=C(c3ccc(C)o3)CC21 (stereo not given)	.	.	.	11.2µM*	?	.
C=CC(C1=CC(=O)C(OC)=CC1=O)c1ccccc1 (stereo not given)	.	.	-49.8%	12.6µM*	99.9%	.
O=C(COc1ccccc1Cl)Nc1nc2c(s1)CCCC2	.	.	-13.9%[10.9 µM]	-14.9%	-18.3%	.
O=C(NCCc1cccs1)c1ccc(Cn2c(SCc3ccc(F)cc3)nc3cccnc32)cc1	.	.	-12.6%[10.9 µM]	12.6µM*	15.8µM*	.
CCCn1nnnc1SCC(=O)NCc1cccs1	-1.0%	-1.4%	2.7%	-1.4%	-10.0%	-1.9%
Cc1ccc(NC2=CC(=O)C(=O)c3ccccc32)cc1	.	.	.	?	3.16µM*	.
COc1cc(N=c2c([N+](=O)[O-])nn(-c3ccc4c(c3)OCCO4)n2O)cc(OC)c1	.	.	.	.	11.2µM*	.
CC1CC(C)CN(S(=O)(=O)c2ccc(C(=O)Nc3nnc(-c4cccs4)o3)cc2)C1 (stereo not given)	9.5%	-2.7%	-32.1%	6.0%	15.8µM*	-7.5%
COc1cccc2cc(C(=O)N3CCN(C(=O)c4ccco4)CC3)c(=O)oc12	2.6%	-0.2%	13.6%	7.8%	4.8%	8.9%
COc1ccc(-c2cn3c(n2)sc2cc(C(=O)NCc4ccccc4)ccc23)cc1	.	.	-9.1%[10.9 µM]	-7.2%	?	.
CCCCN(C)CCCNC(=O)C1CCN(c2nc3ccc(CC)cc3s2)CC1	.	.	-9.0%[10.9 µM]	12.6µM*	?	.
Cc1ccc(-n2c(SCC(=O)Nc3cc(C)on3)nc3c(c2=O)SC(C)C3)cc1 (stereo not given)	.	0.1%	-44.7%	10µM*	?	-2.7%
COc1ccc(CNc2nc(-c3ccc(N(C)C)cc3)nc3ccccc23)c(OC)c1	-3.3%[9.22 µM]	-1.1%	-33.3%	12.6µM*	15.8µM*	0.0%
O=S1(=O)C=C(Sc2nc3cc(Cl)ccc3o2)c2ccccc21	1.0%	3.3%	-36.8%	10µM*	20µM*	5.5%
O=C(Cn1c(=O)n(-c2ccc(Cl)cc2)c(=O)c2c3c(sc21)CCC3)c1ccccc1	.	.	4.5%[10.9 µM]	8.3%	15.5%	.
O=C(Nc1ccc(S(=O)(=O)N2CCOCC2)cc1)C1COc2ccccc2O1 (stereo not given)	-4.1%	-0.5%[9.22 µM]	-7.7%	-0.3%	7.6%	12.5%
CC(C)(C)C(=O)Nc1ccc(-c2nc3ccc(NC(=O)C(C)(C)C)cc3[nH]2)cc1	.	.	-13.4%[10.9 µM]	7.94µM*	?	.
CCOc1ccc(-c2cc(C(=O)NCc3ccccc3)c3c(-c4ccc(CC)cc4)[nH]nc3n2)cc1	.	.	5.4%[10.9 µM]	0.6%	0.0%	.
O=C(Nc1nc(=O)c2ccccc2s1)c1ccccc1	-2.2%[20.6 µM]	.	.	.	.	.
CC(C)COc1ccc(C(=O)Nc2nnc(S(=O)(=O)N(C)Cc3ccco3)s2)cc1	.	.	-73.7%[10.9 µM]	?	10µM*	.
SMILES	Epigenetic mod	HBB splicing	Peg3 imprint	p53ts 32C tox	p53ts 39C tox	UbGFP stabilizer
Cc1cc(=O)[nH]c(SCC(=O)N2CCCc3ccccc32)n1	.	.	.	-6.0%	-2.1%	.
CCN1c2ccccc2NC2C1C(C(C)=O)C(=O)N2c1ccc(Cl)cc1 (stereo not given)	-1.8%	?	2.7%	?	20µM*	4.3%
COCc1cc(C)nc2sc(C(=O)Nc3nccs3)c(N)c12	.	-0.1%	-8.6%	-6.5%	-13.7%	0.6%
Cc1ccc(-n2[nH]c(C)c(C=Nc3ccc(C)cn3)c2=O)cc1	-1.2%	0.5%	-46.9%	12.6µM*	12.6µM*	-4.1%
CCCN(CCC)CCCNC(=O)c1cnn(-c2ccc(F)cc2)c1-n1cccc1	.	.	-14.1%[10.9 µM]	-9.6%	-14.9%	.
Cc1cc(C)c2c(N)c(C(=O)Nc3nccs3)sc2n1	2.5%	-3.2%	-47.5%	0.794µM*	1µM*	3.1%
CCCN(CCC)CCNC(=O)c1cc2c(-c3ccc(Cl)cc3)nn(C)c2s1	.	.	-14.2%[10.9 µM]	-23.5%	12.6µM*	.
O=C(CCC(=O)N1Cc2ccccc2Oc2ncccc21)Nc1ccc(Cl)cc1	.	.	?	-5.8%	-27.5%	.
COc1cc2nc(SCC(=O)Nc3ccccc3C)n3nc(CCn4c(C)nc5ccccc54)nc3c2cc1OC	.	.	4.5%[10.9 µM]	-1.5%	8.3%	.
Cc1ccc(C(=O)/C=C2\NCCNC2=O)cc1	.	.	.	12.6µM*	?	.
NS(=O)(=O)c1ccc(N=Nc2nc3[nH]c(=O)[nH]c(=O)c3[nH]2)cc1	-1.2%[9.22 µM]	0.2%[9.22 µM]	3.2%[10.9 µM]	0.8%[9.22 µM]	0.6%[9.22 µM]	-4.6%[9.17 µM]
O=C(O)c1cc(-c2ccc(C(F)(F)F)cc2)nc2n[nH]c(-c3ccccc3)c12	.	.	-8.2%[10.9 µM]	?	10µM*	.
CC(=O)c1ccc(OCC(O)CN2CCC(C)CC2)cc1 (stereo not given)	.	-1.6%	-14.1%	6.1%	-3.5%	17.1%
CCCOC(=O)Nc1nc2ccccc2o1	-1.2%	.	.	10µM*	?	1.1%
O=c1cc(-c2ccccc2)oc2c1ccc1ccccc12	0.0%[9.22 µM]	.	-14.0%	-7.4%	31.6µM*	5.2%
CN(C)Cc1ccccc1-c1nc(NCc2ccccc2)c2ccccc2n1	-3.3%[9.22 µM]	-1.0%	-22.0%	-24.1%	-24.7%	-0.6%
Cc1cc(C(C)(C)CC(C)(C)C)ccc1OCCOCC[N+](C)(C)Cc1ccccc1	2.2%[20.6 µM]	-1.0%[20.6 µM]	-32.7%	25.1µM*!	25.1µM*!	8.2%[20.5 µM]
CCCC(=O)Nc1nc2ccc(OCC)cc2s1	.	-0.1%	-29.8%	-23.6%	-15.4%	3.7%
CC(C)Oc1ccc(C(=O)NCC(c2ccc(N(C)C)cc2)N2CCc3ccccc32)cc1 (stereo not given)	.	.	3.9%[10.9 µM]	7.3%	-14.2%	.
CCN(CC)C(=S)SSC(=S)N(CC)CC	1µM*!	0.4%[20.6 µM]	-85.7%	.	.	7.2%[20.5 µM]
